Records with an inconclusive call do not appear. A number with no mark means an inactive call. The source made the active and inactive calls. Calls follow the shape of the dose curve; as a rule, active = well fitted cell-killing curve with a large enough effect in the repeat runs; inconclusive = weak or mixed curves, or effect the other way; inactive = no such curve, though single readings can be large or run the other way.
assay: Caspase-3/7 induction in CHO-K1 cells by small molecules, qHTS cell viability counter screen (AID 1346979); details: CellTiter-Fluor fluorescence, 17 h; series mostly up to 92.4 µM; activity change, negative = cytotoxicity: at the top concentration; also: nearly all actives have a fitted effect of over 35% in size
Procedure, shortened: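 CellTiter-Fluor viability check, qHTS format: wild-type CHO-K1, 16hr compound treatment, 1hr reagent incubation, fluorescence read.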
% is scaled to controls: 0 for no effect and ±100 for the full control effect; potency is read from the fitted curve at half-maximal effect.

Compound	Potency	activity change, negative = cytotoxicity
C[C@@H](O[C@H]1OCCN(Cc2n[nH]c(=O)[nH]2)[C@H]1c1ccc(F)cc1)c1cc(C(F)(F)F)cc(C(F)(F)F)c1	29.8 µM (active)	
CCOc1cccc(-n2cc(C(=O)N3CCN(c4cc(C(=O)O)c5ccccc5c4)CC3)nc2-c2ccc(C)cc2)c1	58.3 µM (active)	
CCCCCC[C@@H](O)C/C=C\CCCCCCCC(=O)O		-1.55%
C[C@@H]1CN(CCCn2c3ccccc3c3ccccc32)C[C@H](C)N1	29.8 µM (active)	
CC(=O)OCCN(CCOC(C)=O)c1ccc(N=Nc2ccc([N+](=O)[O-])cc2C#N)cc1	54.5 µM (active)	
C=C(C)C(=O)OCCOCCOC(=O)C(=C)C		-2.23%
CCCCOc1ccc(OCCCN2CCOCC2)cc1		-8.07% [at 42.5 µM]
CC1CC(OC(=O)C(O)c2ccccc2)CC(C)(C)N1C (stereo not drawn)		-0.263% [at 42.5 µM]
CS(=O)(=O)c1ccc(-c2cn3ccccc3n2)cc1		6.33% [at 42.5 µM]
N#CCCN(CCO)CCO		0.041%
Cc1cccc(N(C)C(=S)Oc2ccc3c(c2)CCC3)c1		6.56% [at 42.5 µM]
C=C(C)C(=O)OCCCCCCCCCCCCC		0.763%
C[C@]1(Cn2ccnn2)[C@H](C(=O)O)N2C(=O)C[C@H]2S1(=O)=O		11.9% [at 42.5 µM]
CCOc1ccccc1O[C@H](c1ccccc1)[C@H]1CNCCO1		5.93% [at 42.5 µM]
Cc1ccc(CO)cc1		6.28%
OC[C@H]1O[C@@H](n2cnc3c(=S)nc[nH]c32)[C@H](O)[C@@H]1O		-9.95% [at 42.5 µM]
Nc1nc2ccc([N+](=O)[O-])cc2s1	47.2 µM (active)	
CC(=O)N/N=C/c1ccc([N+](=O)[O-])o1	29.8 µM (active)	

Reference: PubChem BioAssay (Tox21)
